Source: paper PMC5540273 (PLoS ONE, 2017)

tested on: LTK; conditions: concentration: 1 μM, replicates: in singlicate; n = 1
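Also: KINOMEscan kinase panel screen.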

Row | SMILES | %Inh [%]
1 | CNc1nccc(-c2c(-c3ccc(F)cc3)ncn2C2CCN(C)CC2)n1 [SB-222903] | 0
2 | CCn1c(-c2ccncc2)nc2cnccc21 [SB-735216] | 0
3 | Clc1cc(Nc2ncnc3cc[nH]c23)ccc1OCc1ccccn1 | 14
4 | CN1CCC(n2cnc(-c3ccc(F)cc3)c2-c2ccnc(NC3CCNCC3)n2)CC1 [SB-229482] | 0
5 | Fc1ccc(-c2ncn(CCCNCc3ccccc3)c2-c2ccncc2)cc1 | 0
6 | Cc1ccc(NC(=O)c2cccc(C#N)c2)cc1-c1ccc(C(=O)Nc2ccncc2)cc1 [GSK1398463] | 0
7 | O=C(c1ccc(-c2cc(-c3c[nH]nc3-c3ccccn3)ccn2)cc1)N1CCCC1 [GW792479] | 0
8 | Cl.c1ccc(Cn2ccc3cc(Nc4ncnc5ccccc45)ccc32)cc1 [GW275568] | 6
9 | CS(=O)(=O)CCNCc1ccc(-c2ccc3ncnc(Nc4ccc(OCc5ccccc5)c(Cl)c4)c3c2)o1.Cl [GW574783] | 25
10 | CCC(CC)(CC)n1cnc2c(N)ncnc21 [SKF-97620] | 6
11 | CC(C)(C)OC(=O)NC1CCCN(c2cc(-c3ccc4c(N)n[nH]c4c3)nc(N)n2)C1 (centres unmarked) [GSK2286096] | 0
12 | O=C(Nc1ccccc1F)NC1CCN(c2ccnc(Nc3ccc(F)cc3)n2)C1 (centres unmarked) [GSK1379722] | 0
13 | Cl.c1ccc(Cn2ncc3cc(Nc4ncnc5ccccc45)ccc32)cc1 [GW273749] | 0
14 | CC(=O)Nc1n[nH]c2ncc(-c3ccccc3)cc12 [SB-548492] | 5
